Assay results as given in the supplement of paper PMC9950053.
Where a name gives a salt, the structure may show the parent alone.

tested on: Danio rerio larvae (5 dpf); experiment: excitability (activity period 17 minus period 16, 1-s interval sound) minus DMSO control (percentage points); higher = more acoustic excitability than DMSO larvae; conditions: 10 µM; exposure time: 3 h pre-incubation + 3 h imaging
Experimental: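 Wild-type 5 dpf zebrafish larvae (n=48 per drug, 96-well plates, 28.5 °C) were exposed to Tocris FDA-approved library compounds at 10 µM (0.1% DMSO) for 3 h before and 3 h during imaging. Images were taken every 6 s during visual (moving coloured lines) and acoustic stimuli, and larvae were tracked with the DeepLabCut-based Z-LaP Tracker. Each behavioural measure is the treated-group mean minus the DMSO vehicle control mean (n=844), in percentage points. This mapping covers compounds with 4-character plate codes.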

Row | Compound | excitability
1 | CCCCCCCCc1ccc(CCC(N)(CO)CO)cc1 | 14.6
2 | CCOC(=O)[C@H](CCc1ccccc1)N[C@@H](C)C(=O)N1[C@H](C(=O)O)C[C@@H]2CCC[C@@H]21 [Ramipril] | 6.38
3 | CC(C)(C(=O)c1cccnc1)c1cccnc1 [Metyrapone] | 15.8
4 | Clc1ccccc1C(c1ccccc1)(c1ccccc1)n1ccnc1 [Clotrimazole] | 11.3
5 | CN(C)CCc1c[nH]c2ccc(Cn3cncn3)cc12 [Rizatriptan benzoate] | -0.877
6 | CC/C(=C(\c1ccccc1)c1ccc(OCCN(C)C)cc1)c1ccccc1 [Tamoxifen citrate] | 4.81
7 | CCOc1nc2cccc(C(=O)O)c2n1Cc1ccc(-c2ccccc2-c2nnn[nH]2)cc1 [Candesartan] | -3.55
8 | CC1=Nc2ccc(Cl)cc2S(=O)(=O)N1 [Diazoxide] | 3.88
9 | C=C1[C@H](CO)[C@@H](O)C[C@@H]1n1cnc2c(=O)[nH]c(N)nc21 [Entecavir] | -0.589
10 | CC(C)c1nc(CN(C)C(=O)N[C@H](C(=O)N[C@@H](Cc2ccccc2)C[C@H](O)[C@H](Cc2ccccc2)NC(=O)OCc2cncs2)C(C)C)cs1 [Ritonavir] | 8.43
11 | N[C@@H]1[C@H]2CN(c3nc4c(cc3F)c(=O)c(C(=O)O)cn4-c3ccc(F)cc3F)C[C@@H]12 [Trovafloxacin mesylate] | 12.2
12 | CCCCC(=O)N(Cc1ccc(-c2ccccc2-c2nnn[nH]2)cc1)[C@H](C(=O)O)C(C)C [Valsartan] | -1.67
13 | Nc1ncn([C@@H]2O[C@H](CO)[C@@H](O)[C@H]2O)c(=O)n1 [5-Azacytidine] | -2.47
14 | CN1CCC[C@@H]1CCO[C@](C)(c1ccccc1)c1ccc(Cl)cc1 [Clemastine fumarate] | 12.9
15 | CC(C)(C#N)c1cc(Cn2cncn2)cc(C(C)(C)C#N)c1 [Anastrozole] | 3.43
16 | CCCN(CCC)S(=O)(=O)c1ccc(C(=O)O)cc1 [Probenecid] | 5.41
17 | CO[C@H]1/C=C/O[C@@]2(C)Oc3c(C)c(O)c4c(O)c(c5c(nc6cc(C)ccn65)c4c3C2=O)NC(=O)/C(C)=C\C=C\[C@H](C)[C@H](O)[C@@H](C)[C@@H](O)[C@@H](C)[C@H](OC(C)=O)[C@@H]1C [Rifaximin] | 5.77
18 | NS(=O)(=O)c1cc(C(=O)O)c(NCc2ccco2)cc1Cl [Furosemide] | -1.6
19 | CN1CCC[C@@H]1Cc1c[nH]c2ccc(CCS(=O)(=O)c3ccccc3)cc12 [Eletriptan hydrobromide] | 6.84
20 | Cc1ccc(-c2cc(C(F)(F)F)nn2-c2ccc(S(N)(=O)=O)cc2)cc1 [Celecoxib] | 4.91

Row | Compound | excitability
21 | CCCCCOC(=O)Nc1nc(=O)n([C@@H]2O[C@H](C)[C@@H](O)[C@H]2O)cc1F [Capecitabine] | 6.07
22 | O=C(NCC1CCCCN1)c1cc(OCC(F)(F)F)ccc1OCC(F)(F)F (stereo not given) [Flecainide acetate] | 6.31
23 | C[C@H]1C[C@@H]2[C@H]([C@@H](O)C[C@@]3(C)[C@H]2CC[C@]3(O)C(=O)CO)[C@@]2(C)C=CC(=O)C=C12 [Methylprednisolone] | 1.52
24 | COc1c(C)c2c(c(O)c1C/C=C(\C)CCC(=O)OCCN1CCOCC1)C(=O)OC2 [Mycophenolate mofetil] | 4.14
25 | CCCc1nc2c(C)cc(-c3nc4ccccc4n3C)cc2n1Cc1ccc(-c2ccccc2C(=O)O)cc1 [Telmisartan] | 15.1
26 | CCCCC1=NC2(CCCC2)C(=O)N1Cc1ccc(-c2ccccc2-c2nnn[nH]2)cc1 [Irbesartan] | -0.258
27 | CCc1ccc(CCOc2ccc(CC3SC(=O)NC3=O)cc2)nc1 (stereo not given) [Pioglitazone hydrochloride] | 9.48
28 | CNC(=O)c1ccccc1Sc1ccc2c(/C=C/c3ccccn3)n[nH]c2c1 [Axitinib] | 1.48
29 | COc1ccc(-c2ccc3cc(C(=O)O)ccc3c2)cc1C12CC3CC(CC(C3)C1)C2 [Adapalene] | 0.726
30 | COc1cc2nc(N3CCN(C(=O)C4COc5ccccc5O4)CC3)nc(N)c2cc1OC (stereo not given) [Doxazosin mesylate] | 21.8
31 | CCc1c2c(nc3ccc(OC(=O)N4CCC(N5CCCCC5)CC4)cc13)-c1cc3c(c(=O)n1C2)COC(=O)[C@]3(O)CC | 8.99
32 | C[C@H](Cc1cc2c(c(C(N)=O)c1)N(CCCO)CC2)NCCOc1ccccc1OCC(F)(F)F [Silodosin] | 22.6
33 | CC(C)(C)NC(=O)[C@@H]1C[C@@H]2CCCC[C@@H]2CN1C[C@@H](O)[C@H](Cc1ccccc1)NC(=O)[C@H](CC(N)=O)NC(=O)c1ccc2ccccc2n1 [Saquinavir mesylate] | 7.09
34 | CS(=O)(=O)CCNCc1ccc(-c2ccc3ncnc(Nc4ccc(OCc5cccc(F)c5)c(Cl)c4)c3c2)o1 [Lapatinib] | 15.5
35 | Nc1ncn([C@H]2C[C@H](O)[C@@H](CO)O2)c(=O)n1 [Decitabine] | 8.23
36 | Cc1cc(C2CCCCC2)n(O)c(=O)c1 [Ciclopirox] | 5.61
37 | COC(=O)C1=C(C)NC(C)=C(C(=O)OC(C)C)C1c1cccc2nonc12 (stereo not given) [Isradipine] | 15.3
38 | O=C(c1ccc(OCCN2CCCCC2)cc1)c1c(-c2ccc(O)cc2)sc2cc(O)ccc12 [Raloxifene hydrochloride] | 9.77
39 | CC(c1cc2ccccc2s1)N(O)C(N)=O (stereo not given) [Zileuton] | 6.27
40 | Clc1ccc(COC(Cn2ccnc2)c2ccc(Cl)cc2Cl)c(Cl)c1 (stereo not given) [Miconazole nitrate] | -1.24
